This is an account of results in PubChem BioAssay AID624450 (Southern Research Specialized Biocontainment Screening …, 2012).

Activity calls are given as the source filed them. No rule for the calls is given here.

The nature of this test: Vero 76 cell cytotoxicity, cytotoxicity control for VEEV inhibitor project, set 7 (AID 624450). The following applies: Vero 76 cell viability, cytotoxicity counter-screen; series mostly up to 25 µM. In general terms: A counterscreen serves to expose hits that act by an unwanted route or on another target.
Turning to `CCN1CCN(Cc2nc3ccc(C(=O)O)cc3c(=O)n2-c2ccccc2)CC1`, the call was inactive. In the case of `COc1cccc(-n2c(CN3CCNCC3)nc3ccc([N+](=O)[O-])cc3c2=O)c1`, the call was inactive.

With `CCN1CCN(Cc2nc3ccc([N+](=O)[O-])cc3c(=O)n2C)CC1`, the result was inactive.

For the molecule `COc1ccccc1-n1c(CN2CCNCC2)nc2ccc([N+](=O)[O-])cc2c1=O`, the result was inactive. As for `COc1ccc(-n2c(CN3CCNCC3)nc3ccc([N+](=O)[O-])cc3c2=O)cc1`, the entry is “inactive”; as for `CCN1CCN(Cc2nc3ccc([N+](=O)[O-])cc3c(=O)n2-c2ccccc2F)CC1`, “inactive”; as for `O=c1c2cc([N+](=O)[O-])ccc2nc(CN2CCNCC2)n1-c1ccsc1`, “inactive”.
